{
  "source": "the supplement of paper PMC10681739",
  "key": {"ETS1 [1]": {"target": "T1, ETS1 (UniProt P14921)", "T1 sequence": "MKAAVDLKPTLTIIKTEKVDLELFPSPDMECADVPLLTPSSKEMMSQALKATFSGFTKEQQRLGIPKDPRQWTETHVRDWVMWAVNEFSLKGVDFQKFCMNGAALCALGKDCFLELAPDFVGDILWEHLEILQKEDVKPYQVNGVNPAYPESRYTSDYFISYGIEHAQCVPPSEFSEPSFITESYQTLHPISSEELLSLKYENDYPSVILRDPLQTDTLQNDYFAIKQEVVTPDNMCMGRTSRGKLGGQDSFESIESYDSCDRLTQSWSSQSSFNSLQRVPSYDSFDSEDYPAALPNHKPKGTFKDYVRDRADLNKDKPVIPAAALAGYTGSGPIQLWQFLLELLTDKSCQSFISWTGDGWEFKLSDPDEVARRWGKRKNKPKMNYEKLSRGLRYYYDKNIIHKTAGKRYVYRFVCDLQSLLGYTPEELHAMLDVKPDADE", "experiment": "ETS1 binding intensity (PBM fluorescence), ETS1 alone (arbitrary fluorescence units); higher = stronger binding", "conditions": "ETS1 concentration 1 nM; RUNX1 concentration 0 nM"}, "ETS1 [2]": {"target": "T1, ETS1", "experiment": "ETS1 binding intensity (PBM fluorescence) in presence of RUNX1, normalised to ETS1-only experiment (arbitrary fluorescence units); higher = stronger binding", "conditions": "ETS1 concentration 1 nM; RUNX1 concentration 25 nM"}},
  "data": [
    {"sequence": "CCAGAAAGCTCCTCCTTCCGCCACAACACGATCACT", "values": [
      {"measurement": "ETS1 binding intensity", "setting": "ETS1 [1]", "value": 538},
      {"measurement": "ETS1 binding intensity", "setting": "ETS1 [2]", "value": 451}
    ]},
    {"sequence": "ACTCCGCCCCTTCCGCCTGGCGGTTCCACTTCTCGG", "values": [
      {"measurement": "ETS1 binding intensity", "setting": "ETS1 [1]", "value": 480},
      {"measurement": "ETS1 binding intensity", "setting": "ETS1 [2]", "value": 456}
    ]},
    {"sequence": "CACTCCCCCATTCCGGCTGCAGGTTGAGGTTTGGAA", "values": [
      {"measurement": "ETS1 binding intensity", "setting": "ETS1 [1]", "value": 517},
      {"measurement": "ETS1 binding intensity", "setting": "ETS1 [2]", "value": 571}
    ]},
    {"sequence": "ATGACTTAGCAACATCCTGACAACCACTACATTGTC", "values": [
      {"measurement": "ETS1 binding intensity", "setting": "ETS1 [1]", "value": 476},
      {"measurement": "ETS1 binding intensity", "setting": "ETS1 [2]", "value": 420}
    ]},
    {"sequence": "TCACTCTAACAGGATATTGTGGTTAACTATGTTGCC", "values": [
      {"measurement": "ETS1 binding intensity", "setting": "ETS1 [1]", "value": 2460},
      {"measurement": "ETS1 binding intensity", "setting": "ETS1 [2]", "value": 17400}
    ]},
    {"sequence": "AGGGCGCCGCTTCCGGGAGCCCGCAAGCGGCCTCCG", "values": [
      {"measurement": "ETS1 binding intensity", "setting": "ETS1 [1]", "value": 606},
      {"measurement": "ETS1 binding intensity", "setting": "ETS1 [2]", "value": 715}
    ]},
    {"sequence": "TGCTCCACTCGGAAGTGGTGCCGCAGCTCTTCGATG", "values": [
      {"measurement": "ETS1 binding intensity", "setting": "ETS1 [1]", "value": 697},
      {"measurement": "ETS1 binding intensity", "setting": "ETS1 [2]", "value": 800}
    ]},
    {"sequence": "GCCGTGAGAAACATCCTGCCTAACCACCTGACTACA", "values": [
      {"measurement": "ETS1 binding intensity", "setting": "ETS1 [1]", "value": 618},
      {"measurement": "ETS1 binding intensity", "setting": "ETS1 [2]", "value": 678}
    ]},
    {"sequence": "TGACTCACCTTCCTGTAGGTTGGTTTTCTGCATATC", "values": [
      {"measurement": "ETS1 binding intensity", "setting": "ETS1 [1]", "value": 472},
      {"measurement": "ETS1 binding intensity", "setting": "ETS1 [2]", "value": 308}
    ]},
    {"sequence": "CCGGGAGGGACGGAGGATGTGTGGTTCTGTCTCCTT", "values": [
      {"measurement": "ETS1 binding intensity", "setting": "ETS1 [1]", "value": 673},
      {"measurement": "ETS1 binding intensity", "setting": "ETS1 [2]", "value": 553}
    ]},
    {"sequence": "CGAAGAGGAAGCCCCTGTATCACCCCACAAGAAGCC", "values": [
      {"measurement": "ETS1 binding intensity", "setting": "ETS1 [1]", "value": 544},
      {"measurement": "ETS1 binding intensity", "setting": "ETS1 [2]", "value": 555}
    ]},
    {"sequence": "TTGCGTCACGTCCGGCCTGCGAGTTACCGCCCACTC", "values": [
      {"measurement": "ETS1 binding intensity", "setting": "ETS1 [1]", "value": 690},
      {"measurement": "ETS1 binding intensity", "setting": "ETS1 [2]", "value": 603}
    ]},
    {"sequence": "GAGCAGCGGGAGGAAGCTGCGGCGCGCAGAGCAGAG", "values": [
      {"measurement": "ETS1 binding intensity", "setting": "ETS1 [1]", "value": 534},
      {"measurement": "ETS1 binding intensity", "setting": "ETS1 [2]", "value": 486}
    ]},
    {"sequence": "TGTGCTTTGTAGTGAGGATGTGGGTGCCTGCCTCAC", "values": [
      {"measurement": "ETS1 binding intensity", "setting": "ETS1 [1]", "value": 797},
      {"measurement": "ETS1 binding intensity", "setting": "ETS1 [2]", "value": 1010}
    ]},
    {"sequence": "ATGCCAAGGGACTTCCCTCCACAACCGCCCCCAGCT", "values": [
      {"measurement": "ETS1 binding intensity", "setting": "ETS1 [1]", "value": 642},
      {"measurement": "ETS1 binding intensity", "setting": "ETS1 [2]", "value": 529}
    ]},
    {"sequence": "TTCTCTGATTTTCCTTCCGCTCCCACAGCCTCTCCC", "values": [
      {"measurement": "ETS1 binding intensity", "setting": "ETS1 [1]", "value": 697},
      {"measurement": "ETS1 binding intensity", "setting": "ETS1 [2]", "value": 612}
    ]},
    {"sequence": "TTCATCTACTTCCCGCCACACCCACAGAGAAGCCCA", "values": [
      {"measurement": "ETS1 binding intensity", "setting": "ETS1 [1]", "value": 469},
      {"measurement": "ETS1 binding intensity", "setting": "ETS1 [2]", "value": 377}
    ]},
    {"sequence": "GAGCACATTTCCTTTTGCTTCCAGATACCACAGTGA", "values": [
      {"measurement": "ETS1 binding intensity", "setting": "ETS1 [1]", "value": 445},
      {"measurement": "ETS1 binding intensity", "setting": "ETS1 [2]", "value": 412}
    ]}
  ]
}
